From article PMC4336329 (PLoS ONE, 2015)
The campaign covered roughly 310,000 compounds. About 14,000 (4.5%) showed an effect of 50% or more. Effects have a minus sign here. The sample holds strong results, similar compounds and a random draw of the others, so the mix is not that of the screen.

target: human ether-à-go-go-related gene (hERG) potassium channel (human, UniProt Q12809); assay: primary screen, population patch clamp on CHO cells stably expressing hERG; higher = less effect of the substance
Sequence (Q12809 whole entry, looked up): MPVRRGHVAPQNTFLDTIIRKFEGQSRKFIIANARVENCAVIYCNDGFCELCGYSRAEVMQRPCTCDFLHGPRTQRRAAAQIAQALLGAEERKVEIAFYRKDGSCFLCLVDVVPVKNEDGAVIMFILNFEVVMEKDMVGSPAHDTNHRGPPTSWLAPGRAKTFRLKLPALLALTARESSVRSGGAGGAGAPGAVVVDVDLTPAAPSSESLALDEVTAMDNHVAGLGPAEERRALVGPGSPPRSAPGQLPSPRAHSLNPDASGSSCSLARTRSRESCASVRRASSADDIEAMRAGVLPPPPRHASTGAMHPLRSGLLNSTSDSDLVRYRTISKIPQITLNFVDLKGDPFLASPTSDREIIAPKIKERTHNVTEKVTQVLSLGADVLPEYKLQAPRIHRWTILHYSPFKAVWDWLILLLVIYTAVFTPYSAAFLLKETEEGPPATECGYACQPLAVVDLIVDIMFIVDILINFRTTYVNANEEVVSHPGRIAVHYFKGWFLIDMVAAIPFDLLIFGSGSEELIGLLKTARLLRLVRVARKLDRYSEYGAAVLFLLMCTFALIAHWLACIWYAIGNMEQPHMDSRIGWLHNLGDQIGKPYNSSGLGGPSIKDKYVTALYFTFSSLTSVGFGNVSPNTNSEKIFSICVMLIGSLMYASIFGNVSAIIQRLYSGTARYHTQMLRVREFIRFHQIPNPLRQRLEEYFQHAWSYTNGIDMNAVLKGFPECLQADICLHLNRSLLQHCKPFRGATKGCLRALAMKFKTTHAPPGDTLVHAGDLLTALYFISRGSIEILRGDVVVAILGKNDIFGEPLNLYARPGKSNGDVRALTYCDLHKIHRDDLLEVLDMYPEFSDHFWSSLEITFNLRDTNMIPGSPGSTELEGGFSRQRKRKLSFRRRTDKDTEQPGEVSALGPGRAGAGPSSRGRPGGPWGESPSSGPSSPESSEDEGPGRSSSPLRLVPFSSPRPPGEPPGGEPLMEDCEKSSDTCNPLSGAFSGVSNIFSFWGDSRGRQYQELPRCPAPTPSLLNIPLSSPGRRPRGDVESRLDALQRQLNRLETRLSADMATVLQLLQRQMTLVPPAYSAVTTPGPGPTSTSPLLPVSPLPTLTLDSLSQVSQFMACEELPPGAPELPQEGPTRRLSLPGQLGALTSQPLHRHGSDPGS
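Also: peak tail current of the secondary pulse compared with the same well before compound.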

**Q.** For `O=c1cnn(-c2ccccc2)c(-c2ccccc2)c1`, which “hERG current change (%, negative = inhibition) at 10uM” value is on record?
**A.** Its value is 3.33%.

**Q.** `COc1ccc(CCN2C(=O)c3cccc4cccc(c34)C2=O)cc1OC` was tested. Which “hERG current change (%, negative = inhibition) at 10uM” value did it give?
**A.** Its value is 12.9%.

**Q.** `[O-][n+]1c2cc(C(F)(F)F)ccc2c2n1CCN=C2c1ccc(Cl)cc1` was tested. Which “hERG current change (%, negative = inhibition) at 10uM” value did it give?
**A.** The value was -55.6%.

**Q.** For `Cc1[nH]c2ccc(C(=O)N3CCN(C)CC3)cc2c1C`, which “hERG current change (%, negative = inhibition) at 10uM” value is on record?
**A.** The value was 30.8%.

**Q.** Which “hERG current change (%, negative = inhibition) at 10uM” value does the source give for `Cc1nc2cc(Nc3nnc(-c4ccccc4)c4ccccc34)ccc2n1C` here?
**A.** Its value is -67.2%.

**Q.** How did the “hERG current change (%, negative = inhibition) at 10uM” value turn out when `CCCCNC(=S)Nc1ccc(C(F)(F)F)cc1` was run?
**A.** Its value is -52.8%.

**Q.** With `COc1cccc(CN(C)CC(=O)Nc2sc3c(c2C#N)CCC3)c1OC` as the compound, how does the “hERG current change (%, negative = inhibition) at 10uM” value read?
**A.** The value was 10.3%.

**Q.** How did the “hERG current change (%, negative = inhibition) at 10uM” value turn out when `Cc1nc(Nc2ccc(C(=O)O)cc2)nc(Nc2ccc(C(=O)O)cc2)c1[N+](=O)[O-]` was run?
**A.** Its value is 15.3%.

**Q.** How did the “hERG current change (%, negative = inhibition) at 10uM” value turn out when `COc1ccc(C2CC(c3ccc(OC)cc3)n3nc(NC(=O)c4ccco4)nc3N2)cc1` (stereo not shown) was run?
**A.** Its value is -19.2%.

**Q.** With `COc1ccc(CNC(=O)C2CCN(c3nn4c(=O)cc(C)nc4s3)CC2)cc1` as the compound, how does the “hERG current change (%, negative = inhibition) at 10uM” value read?
**A.** Its value is -4.51%.

**Q.** With `Cc1ccn2cc(CCNC(=O)c3ccc(Br)o3)nc2c1` as the compound, how does the “hERG current change (%, negative = inhibition) at 10uM” value read?
**A.** Its value is -57.5%.

**Q.** With `CCC[N+]1(CC#CCC(c2ccccc2)c2ccccc2)CCCCC1.[Br-]` as the compound, how does the “hERG current change (%, negative = inhibition) at 10uM” value read?
**A.** Its value is -66.7%.

**Q.** `COC(=O)C(=O)/C=C(\O)c1c(C)cc(C)cc1C` was tested. Which “hERG current change (%, negative = inhibition) at 10uM” value did it give?
**A.** The value was 14.9%.

**Q.** How did the “hERG current change (%, negative = inhibition) at 10uM” value turn out when `Cc1ccc(NC(=O)OCCN2CCN(S(=O)(=O)c3ccc(C)cc3)CCC2=O)cc1` was run?
**A.** Its value is -18.5%.

**Q.** With `CC(NC(=O)c1ccc(F)cc1Cl)C1CC2CCC1C2` (stereo not shown) as the compound, how does the “hERG current change (%, negative = inhibition) at 10uM” value read?
**A.** Its value is 4.99%.

**Q.** How did the “hERG current change (%, negative = inhibition) at 10uM” value turn out when `Cc1ccc(NS(=O)(=O)c2ccc(-c3coc(C)n3)cc2)c(C)c1` was run?
**A.** The value was 15.6%.

**Q.** `CCN(CC)c1ccc(/C=C(/C#N)C(=O)NCc2ccccc2)o1` was tested. Which “hERG current change (%, negative = inhibition) at 10uM” value did it give?
**A.** Its value is 2.6%.

**Q.** For `CCC1(c2ccccc2)NC(=O)N(CC(=O)Nc2ccccc2N2CCCC2)C1=O` (stereo not shown), which “hERG current change (%, negative = inhibition) at 10uM” value is on record?
**A.** The value was 1.38%.

**Q.** How did the “hERG current change (%, negative = inhibition) at 10uM” value turn out when `c1ccc(-c2cnnn2-c2ccccc2)cc1` was run?
**A.** Its value is 12.7%.

**Q.** With `O=C(COc1ccc(Cl)cc1)N1CCN(C2CCCC2)CC1.O=C(O)C(=O)O` as the compound, how does the “hERG current change (%, negative = inhibition) at 10uM” value read?
**A.** Its value is -83.2%.

**Q.** Which “hERG current change (%, negative = inhibition) at 10uM” value does the source give for `CCCn1c(SCC(=O)Nc2nccs2)nnc1-c1cccnc1` here?
**A.** The value was -0.265%.

**Q.** Which “hERG current change (%, negative = inhibition) at 10uM” value does the source give for `Cc1cc(N2CCN(CC(O)C(F)(F)F)CC2)c2ccccc2n1` (stereo not shown) here?
**A.** The value was -40.7%.

**Q.** With `O=C(CCCn1c(=O)oc2ccccc21)N1CCN(c2ccc(F)cc2)CC1` as the compound, how does the “hERG current change (%, negative = inhibition) at 10uM” value read?
**A.** The value was -63.9%.

**Q.** How did the “hERG current change (%, negative = inhibition) at 10uM” value turn out when `O=C(CN(Cc1ccccc1Cl)C(=O)c1csnn1)NCc1ccc(F)cc1` was run?
**A.** The value was -50.4%.

**Q.** For `N#C/C(=C\c1ccc(-c2ccccc2[N+](=O)[O-])o1)C(N)=O`, which “hERG current change (%, negative = inhibition) at 10uM” value is on record?
**A.** The value was 24.6%.

**Q.** `Clc1ccc(OCCCn2ccnc2)c(Br)c1.O=C(O)C(=O)O` was tested. Which “hERG current change (%, negative = inhibition) at 10uM” value did it give?
**A.** The value was -18.6%.

**Q.** With `CCCCOP(=O)(c1ccc(N(C)C)cc1)C(O)c1ccc(OC)cc1` (stereo not shown) as the compound, how does the “hERG current change (%, negative = inhibition) at 10uM” value read?
**A.** The value was -2.61%.

**Q.** With `CCCOP(=O)(OCCC)C(Nc1ccc(C(C)C)cc1)c1ccc([N+](=O)[O-])cc1` (stereo not shown) as the compound, how does the “hERG current change (%, negative = inhibition) at 10uM” value read?
**A.** Its value is 3.7%.

**Q.** `CN1CCN(c2ccccc2NC(=O)c2ccc(-c3ccc(Cl)c(Cl)c3)o2)CC1` was tested. Which “hERG current change (%, negative = inhibition) at 10uM” value did it give?
**A.** The value was -3.73%.

**Q.** How did the “hERG current change (%, negative = inhibition) at 10uM” value turn out when `COc1ccc(NC(=O)CSc2nccn2Cc2ccccc2)cc1` was run?
**A.** Its value is -4.86%.

**Q.** Which “hERG current change (%, negative = inhibition) at 10uM” value does the source give for `N#Cc1c(NC(=O)c2nc3ncccn3n2)sc2c1CCCCC2` here?
**A.** The value was 2.44%.

**Q.** How did the “hERG current change (%, negative = inhibition) at 10uM” value turn out when `Cc1c(C(=O)Nc2ccccc2C(=O)N2CCCC2)cccc1[N+](=O)[O-]` was run?
**A.** Its value is 9.76%.

**Q.** For `CC(/C=N\NC(=O)CN1CCN(S(=O)(=O)c2ccc(C)cc2)CC1)=C\c1ccccc1`, which “hERG current change (%, negative = inhibition) at 10uM” value is on record?
**A.** The value was -68.1%.

**Q.** For `O=C1C2CCCN2C(c2ccc(Cl)c(Cl)c2)N1c1ccccn1` (stereo not shown), which “hERG current change (%, negative = inhibition) at 10uM” value is on record?
**A.** The value was -10%.

**Q.** Which “hERG current change (%, negative = inhibition) at 10uM” value does the source give for `O=C(O)C(=O)O.O=S(=O)(c1ccc(Cl)cc1)N1CCC(N2CCOCC2)CC1` here?
**A.** The value was -11.5%.

**Q.** Which “hERG current change (%, negative = inhibition) at 10uM” value does the source give for `CC(=O)N1CCN(c2nc3ccc(Br)cc3s2)CC1` here?
**A.** Its value is -49.4%.

**Q.** With `CC(=O)c1ccc(NC(=O)C2CCCN(C(=O)c3ccc(Cl)cc3)C2)cc1` (stereo not shown) as the compound, how does the “hERG current change (%, negative = inhibition) at 10uM” value read?
**A.** Its value is -29.7%.

**Q.** With `CCOC(=O)c1c(C)[nH]c(C=O)c1Cc1cccc(Cl)c1` as the compound, how does the “hERG current change (%, negative = inhibition) at 10uM” value read?
**A.** Its value is 6.47%.

**Q.** `O=C(NCCc1ccc(Cl)cc1)C1CCN(S(=O)(=O)c2cccs2)CC1` was tested. Which “hERG current change (%, negative = inhibition) at 10uM” value did it give?
**A.** The value was -71.2%.

**Q.** How did the “hERG current change (%, negative = inhibition) at 10uM” value turn out when `O=C(CNS(=O)(=O)/C=C/c1ccccc1)OC1CCOC1=O` (stereo not shown) was run?
**A.** Its value is 15.9%.
